We go through 54 compounds from PubChem BioAssay AID1347428 (National Center for Advancing Translational Sciences (NCATS), 2020).

The structures appear in SMILES notation. Screen size: about 91,000 compounds; about 290 (0.32%) were called active. Not shown: some 7% with an inconclusive outcome. The sample as a whole holds a higher share of actives than the screen did. A number with no mark means an inactive call. Calls follow the shape of the dose curve; as a rule, active = well fitted inhibition curve with a large enough effect; inconclusive = small, poorly fitted or top-dose-only effect; inactive = no such curve, though single readings can be large or run the other way.
% is scaled to controls: 0 for no effect and ±100 for the full control effect; potency is read from the fitted curve at half-maximal effect.

Chain of Single-stranded DNA cytosine deaminase (Homo sapiens) (Q9GZX7 whole entry, looked up): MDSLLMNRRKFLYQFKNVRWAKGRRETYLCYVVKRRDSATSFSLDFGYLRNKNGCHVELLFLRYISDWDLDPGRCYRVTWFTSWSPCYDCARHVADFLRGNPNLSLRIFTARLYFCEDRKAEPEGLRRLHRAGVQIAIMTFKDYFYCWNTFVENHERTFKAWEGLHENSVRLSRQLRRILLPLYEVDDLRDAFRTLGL

The experiment concerns the target Single-stranded DNA cytosine deaminase (Homo sapiens) (UniProt Q9GZX7). Put plainly: Primary qHTS assay for inhibitors of Activation Induced Cytidine Deaminase (AID): AID signal. Also: nearly all actives have a fitted effect of over 25% in size. To be noted: AID deamination FRET fluorescence, UDG-coupled, 4 h; series mostly up to 115 µM; activity change, negative = inhibition: at the top concentration. An excerpt:
Assay Provider (PI) Patricia Gearhart Ph.D.
National Institute on Aging
National Institute of Health (NIH), Bethesda, MD
Assay Provider (PI) Rahul Kohli Ph.D.
Perelman School of Medicine
University of Pennsylvania, Philadelphia, PA
Activation-Induced Deaminase (AID) is a cytosine deaminase which converts cytosine into uracil within stretches of ssDNA. The presence of uracil in DNA initiates a cascade of mutagenic DNA repair to introduce point mutations and DNA double strand breaks. Specific targeting of AID to the immunoglobulin heavy chain loci (Igh) promotes mutagenesis in the antibody variable region for somatic hypermutation (SHM) or switch regions leading to class switch recombination (CSR). However, AID also plays a role in accumulating unnecessary mutations across the genome. Mis-targeting of AID results in the initiation of tumor development and leads to greater drug resistance among cancer cells when continually expressed. To identify an AID inhibitor, a small molecule library will be screened in collaboration with NCATS core facility at NIH. To confirm biological function, inhibitors will be examined in an in vitro murine B-cell activation assay and subsequent secondary validation screens. Top molecules will be further screened to identify inhibitory efficacy against a wild type primary splenocytes assay. Using these approaches, we hope to identify a small molecule with great efficacy and low toxicity for use as a molecular probe to further characterize AID's intricacies, or even as a therapeutic.
A FRET based analysis of cytosine deamination, was developed to identify potential inhibitors of AID catalytic activity. This screen has two signal output, Read 1 evaluates the AID inhibition response. The second readout (Read 2) evaluates UDG response and is uses as a counterscreen to exclude false positive inhibitors. Inhibition in AID and inactivity in the UDG signal is the desired outcome for this assay.
SEQUENCE No. (e.g., 1, 2, 3, etc.); […] (e.g., Cells, Incubation, Reagent, etc.); VALUE; DESCRIPTION
1a; Reagent; 3 uL; [4/3x] 1 uM AID/2.67 U/mL UDG
1b; Reagent; 3 uL; 2 U/mL UDG
1c; Reagent; 3 uL; 1 uM AID
2a; Compound; 46 nL; Follow-up plates (0.64 uM - 10 mM)
2b; Control; 46 nL; ATA ([…] - 10 mM)
3; Time; 10 min; incubation at room temperature
5; Time; 4 hr; incubation at room temperature
6; Reagent; 4 uL; [2x] 250 mM NaOH
7; Time; 15 sec; centrifuge at 1000 rpm
8; Time; 30 min; incubation at room temperature
9a; Detection; fluorescence (Read 1: AID); EnVision (PerkinElmer) plate reader, 540 excitation and 590 emission filters
9b; Detection; fluorescence (Read 2: UDG); EnVision (PerkinElmer) plate reader, 560 excitation and 665 emission filters
NOTES (numbers refer to sequence above)
1a; Reagents were dispensed in a medium-binding black solid-bottom Greiner plates (789176F) using a BioRptr liquid dispenser. Dispense 3 uL of [4/3x] 1 uM AID (provided by Kohli lab) and [4/3x] 2 U/mL UDG (NEB M0280L) into columns 1, 2, 5 to 48.
1b; Dispense 3 uL of [4/3x] 2 U/mL UDG into column 3.
1c; Dispense 3 uL of [4/3x] 1 uM AID into column 4.
2a; Compound (7-points [uM] (0.64; 3.2; 16; 80; 400; 2,000; 10,000; 20,000) double pin-transferred (Dip Factor = 2) using the Kalypsys (Wako USA) pintool equipped with a 1536 pinhead for a final concentration range of 7.32 nM - 114 uM.
2b; 10 mM Aurintricarboxylic Acid (Sigma A1895) (ATA, 8-point, n = 2, 1:2.5 dilution in column 2) double pin-transferred (Dip Factor = 2) using the Kalypsys (Wako USA) pintool equipped with a 1536 pinhead for a [final] range of 186 nM - 114 uM.
3; Room temperature incubation.
4; Dispense 1 uL of substrate mixture from the Kohli lab [4x] […] DJC20 and [4x] 250 nM DJC23 into columns 1 to 48 .
5; Room temperature incubation.
6; Dispense 4 uL of substrate mixture [2x] 250 mM NaOH into columns 1 to 48.
7; Centrifugation step to remove bubbles.
8; Room temperature incubation
9a; Fluorescence signal (column label AID) was read using the EnVision plate reader. […]
For the compound `CCCc1cc(=O)oc2cc(OS(=O)(=O)c3cccc(C#N)c3)ccc12`, the “activity change, negative = inhibition” value is -6.87%. Take `O=C(COc1ccccc1)NCc1ccc2c(c1)CCN2C(=O)c1ccc(F)cc1`: the Potency was 22.4 µM (active). `Cc1c(Cl)cccc1NC(=O)C1CCCN(C(=O)c2cnn(-c3ccccc3)c2-n2cccc2)C1` (centres undefined): the Potency was 22.4 µM (active). For the compound `COc1ccc(-c2nnc(SCCOc3ccc(Cl)cc3Cl)n2C(C)C)cc1`, the “activity change, negative = inhibition” value is -26.6%.

For the compound `COc1ccc(CCC(=O)NCc2ccc3c(c2)CCN3C(=O)c2ccc(F)cc2)cc1`, the “activity change, negative = inhibition” value was -16.6%. As for `Cc1ccc(CC(=O)NC2(C)CCCc3ccccc32)cc1` (centres undefined), the “activity change, negative = inhibition” value was 0.195%. Take `COC(=O)Cc1c(C)c2ccc(OCc3ccc(F)cc3)cc2oc1=O`: the “activity change, negative = inhibition” value was -9.33%. In the case of `Cc1ccc2c(c1)-c1cccc3cccc(c13)C2=O`, the “activity change, negative = inhibition” value is -3.02%. Still for that read-out and setting: the result for `O=C(CCCOC(=O)c1cc(Cl)ccc1[N+](=O)[O-])c1ccc(Br)cc1` reads 0.291%. On the same count and under the same terms, then `Cc1cc(Nc2ccccc2)n2nc(Cc3ccc(Cl)cc3)nc2n1`, with -19.8%; and `CCOc1ccc(NC(=O)Cn2cc(C(=O)c3ccc(C)cc3)c(=O)c3cc4c(cc32)OCCO4)cc1`, with 2.34%. On the same count and under the same terms, the result for `NC(=O)NNC(=S)Nc1ccc(SC(F)F)cc1` reads -2.65%; that for `CNc1snc(C)c1C(=O)N(C)CCOc1ccccc1C`, 4.47%. Turning to `O=[N+]([O-])/C=C/c1ccc(-c2ccccc2)o1`, the “activity change, negative = inhibition” value was -1.14%. With `O=C(O)CCCC(=O)N1CCN(c2ccc(Cl)c(Cl)c2)CC1`, the “activity change, negative = inhibition” value is -1.12%. The same measure, in the same setting: the result for `N#CCCc1c(O)ccc2ccccc12` reads -3.83%.

Consider `O=Cc1cccc(Br)c1O`, for which the “activity change, negative = inhibition” value is -2.6%.

As to `COc1cc(C(=O)Oc2ccc(C(C)=O)cc2)ccc1C`, the “activity change, negative = inhibition” value is 11.9%. The same measure, in the same setting: the result for `COc1cc(F)ccc1NC(=O)Cc1nn(C)c(=O)c2ccccc12` reads -4.44%; that for `O=C(Cc1ccc(Cl)c(Cl)c1)NCC1CN(Cc2ccccc2)CCO1` (centres undefined), -0.709%; that for `CCOc1ccc(C(=O)Nc2ccc3nc4c(c(Nc5ccccc5OC)c3c2)CCCC4)cc1`, -3.06%. Same read-out and setting: then `O=C(c1cc2ccccc2o1)c1ccc(F)cc1F`, with -2.04%. Turning to `CCCCn1c(CNC(=O)C23CC4CC(CC(C4)C2)C3)nnc1SCC(=O)Nc1ccc(C)cc1`, the Potency is 44.7 µM (active). On to `Cc1nn(CCC(=O)Nc2c(Cl)cccc2Cl)c(=O)c(C#N)c1C`, for which the “activity change, negative = inhibition” value is 14.8%. For the compound `COc1ccc(NC(=O)Cn2cc(C(=O)c3ccncc3)c(=O)c3cc(C)ccc32)cc1Cl`, the “activity change, negative = inhibition” value is 20.6%. Still for that read-out and setting: the result for `CN(CCOC(=O)c1cccs1)Cc1ccccc1` reads -1.32%; that for `CCOC(=O)c1ccc(NC(=O)CCn2cnnn2)cc1`, 0.636%. For `CCn1c(SCC(=O)N2CCc3ccccc32)nnc1C(C)NC(=O)c1ccccc1F` (centres undefined), the “activity change, negative = inhibition” value is -8.1%. Consider `CCOC(=O)C1CCN(C(=O)COC(=O)c2cn(-c3ccccc3)nc2-c2ccc(Cl)cc2)CC1`, for which the “activity change, negative = inhibition” value is -1.08%. Still for that read-out and setting: the result for `CN(Cc1c(F)cccc1Cl)C(=O)c1ccc(NS(C)(=O)=O)cc1` reads -4.28%; that for `O=C(c1cnn(-c2ccc(F)cc2)c1-n1cccc1)N1CCN(c2ccc(F)cc2)CC1`, -15%.

As to `Cc1cc(NC(=O)C(C)Sc2nc(NC3CC3)c3ccccc3n2)no1` (centres undefined), the “activity change, negative = inhibition” value is -6.81%. On the same count and under the same terms, the result for `Cc1ccccc1NC(=O)c1cc2c(=O)n3cccc(C)c3nc2n1Cc1ccccc1` reads -5.68%; that for `COc1cc(/C=C2/NC(=O)NC2=O)cc(I)c1OCC(=O)O`, 9.59%.

For `CC(C)CNC(=O)NC1=C(C#N)C(C)(C)Cc2ccccc21`, the “activity change, negative = inhibition” value is -1.37%.

For `CC(=O)c1c(C)[nH]c(C(=O)C(C)SCc2ccc(Cl)cc2)c1C` (centres undefined), the “activity change, negative = inhibition” value is -4.65%. As for `Cc1ccc(CN2CCC(CNC(=O)c3cnn(-c4ccc(C)cc4)c3C3CCN(C(=O)OC(C)(C)C)CC3)CC2)cc1`, the “activity change, negative = inhibition” value was -21.8%. Still for that read-out and setting: the result for `CCOc1ccccc1C(=O)NCc1ccc2c(c1)CCN2C(=O)c1ccc(F)cc1` reads -1.92%; that for `Cc1n[nH]c(=O)c2c(NC(=O)CSc3nnc(C4CC4)n3Cc3ccccc3)oc(C)c12`, 11.5%. The same measure, in the same setting: then `CCn1c(C)cc(/C=C(\C#N)c2ccc(Br)cc2)c1C`, with -17%; and `CC(C)(C)OC(=O)N1CCC(c2c(C(=O)N3CCN(c4cccc(Cl)c4)CC3)cnn2-c2cccc(Cl)c2)CC1`, with -19.6%. On the same count and under the same terms, then `CCn1c(SCC(=O)c2ccc(Cl)cc2Cl)nnc1-c1cnccn1`, with -7.85%; and `C=CCn1c(Oc2ccc(F)cc2)nc2c1c(=O)n(C)c(=O)n2C`, with -10%. With `CC(C)c1ccc2c(c1)c(SC(C)(C)C)c(CC(C)(C)C(=O)O)n2Cc1ccc(Cl)cc1`, the Potency is 79.4 µM (active).

On to `O=C(NC1CC1)c1cc(-c2ccc(Cl)cc2)nc2ccccc12`, for which the “activity change, negative = inhibition” value was -3.94%. `CN(C)S(=O)(=O)c1ccc(NC(=O)COc2ccc3cc(Br)ccc3c2)cc1`: the “activity change, negative = inhibition” value was 0.34%. On to `Cc1cccc(NC(=O)C(C#N)C(=O)CC(C)(C)C)c1` (centres undefined), for which the “activity change, negative = inhibition” value is -20.9%. Regarding `Cc1[nH]nc2c1C(c1cccc(OCc3ccc(Cl)cc3)c1)C(C#N)=C(N)O2` (centres undefined), the “activity change, negative = inhibition” value was 8.28%. Still for that read-out and setting: then `Cc1cccc(C(=O)OC2CCCN(C)C2)c1` (centres undefined), with 1.04%.

Turning to `COc1cc(C(=O)Nc2ccc(C(=O)O)cc2)c2ccccc2n1`, the “activity change, negative = inhibition” value is -14.4%. The same measure, in the same setting: then `COCCn1cnnc1SC(C)C(=O)c1ccc(F)cc1` (centres undefined), with 3.25%; and `Cn1nc(C(F)(F)F)c(Cl)c1C(=O)NC1CCCC1`, with 0.508%; and `CCc1ccc(-c2csc(/C(C#N)=C\Nc3ccccc3C)n2)cc1`, with -2.89%. On to `COC(=O)c1cc(S(=O)(=O)Nc2ccc(C)c(F)c2)c[nH]1`, for which the “activity change, negative = inhibition” value was -0.855%.
